This assay in a line: HT29 colon tumor cell growth inhibition, primary screen, imaging, high content imaging, 72 h, CellTiter-Glo (AID 772).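 As to condensed nuclei: condensed means nuclear area below control median minus 1.5 SD.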 To be noted: HCS imaging cell count, at 10 µM, stronger effect = higher value; for condensed nuclei: measured here: percent cells with condensed nuclei. In general terms: ATP-based viability assays read luminescence as a measure of living cells.
The mark [1] stands for this setting: measured here: ATP CellTiter-Glo viability.

Results on 38 compounds are retold here after PubChem BioAssay AID772 (SRMLSC, 2007).

The campaign covered roughly 3,300 compounds. About 20 (0.6%) were called active.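 The calls were made as follows: active = growth inhibition above 90%, meaning viable cell count cut by more than 90% versus vehicle controls; inactive = growth inhibition below 90%.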 Shown is part of a subset that was picked to be rich in actives.

For the compound `Cc1cccc(-n2ncc3c(NCc4ccco4)ncnc32)c1`, the growth inhibition is 88.8% (inactive) and the condensed nuclei is 12.1%. Also, the growth inhibition under setting [1] is 83.6%.
The corresponding values for `CC(=O)c1cc(C#N)c(SCc2ccncc2)nc1C` are 26.3% (inactive), 4.17% and 11%.
Take `CCc1[nH]c(=O)c(C#N)c2c1CSC(C)(C)C2`: the growth inhibition is 9.49% (inactive) and the condensed nuclei amounted to 4.45%. Under setting [1], the growth inhibition turned out to be -3.16%.
As for `Clc1ccccc1-c1nn2c(-c3ccccn3)nnc2s1`, the growth inhibition is -1.22% (inactive) and the condensed nuclei was 15.7%. Moreover, under setting [1], the growth inhibition is 21.5%.
For the compound `O=C(O)C(Cc1c[nH]c2ccccc12)NS(=O)(=O)c1cccc2nsnc12` (centres undefined), the growth inhibition was 9.77% (inactive) and the condensed nuclei worked out at 1.59%. Under setting [1], the growth inhibition was 1.74%.
In the same order, the values of `CCOC(=O)C(Oc1ccc(=O)[nH]n1)C(C)=O` (centres undefined) are -6.93% (inactive), 3.6% and -59.3%.
In the same order, the values of `C=CCc1cccc(/C=N/n2cnnc2)c1O` are 34.7% (inactive), 13.3% and 20.1%.
The corresponding values for `Cn1c(=O)c2c(nc(Br)n2Cc2ccc3ccccc3c2)n(C)c1=O` are 57.1% (inactive), 5.08% and 9.53%.
Consider `Cc1ccc(OCC(=O)NCC(=O)n2nc(C)cc2C)cc1`, for which the growth inhibition was -54.1% (inactive) and the condensed nuclei is 2.73%. The growth inhibition under setting [1] was -44.3%.
In the same order, the values of `CN1CCc2nc(SCC(=O)Nc3ccc(Cl)cc3)c(C#N)cc2C1` are 54.4% (inactive), 17.3% and 55.6%.
In the same order, the values of `CCOC(=O)c1c(C)n(C)c2ccc(OC)c(NC(=O)CCN3CCSCC3)c12` are -24% (inactive), 1.98% and -19.5%.
The corresponding values for `O=C(CCC(=O)CCN1CCCCC1)CCN1CCCCC1` are 28.4% (inactive), 16.4% and 14.4%.
On to `CCO/C(C)=N/n1c2nc3ccccc3nc2c2c(=O)n(Cc3ccccc3Cl)c(C)nc21`, for which the growth inhibition was -20.7% (inactive) and the condensed nuclei is 2.79%. For the same compound, the growth inhibition under setting [1] is -31%.
The corresponding values for `COc1cc2nc(N3CCN(C(=O)C4CCCO4)CC3)nc(N)c2cc1OC` (centres undefined) are -61.2% (inactive), 2.06% and -20.9%.
Turning to `CC(=O)C1=C(NC(=O)c2ccccc2F)C[C@@H]2[C@H]1C2(C)C`, the growth inhibition was -1.88% (inactive) and the condensed nuclei worked out at 2.19%. In addition, under setting [1], the growth inhibition worked out at -28.5%.
For the compound `CCOC(=O)CSc1nnc2n(Cc3ccccc3)c(=O)c3c4c(sc3n12)CCC4`, the growth inhibition is 17.8% (inactive) and the condensed nuclei came to 16.9%. In addition, the growth inhibition under setting [1] was -5.86%.
Consider `COC(=O)C1=C(C)N=C2SC(C)C(=O)N2C1c1ccc(C(=O)OC)cc1` (centres undefined), for which the growth inhibition was -44.2% (inactive) and the condensed nuclei is 6.05%. Besides, the growth inhibition under setting [1] turned out to be -32%.
The corresponding values for `O=C1C(=O)N(CCN2CCOCC2)C(c2ccccn2)/C1=C(/O)c1ccc(F)cc1` (centres undefined) are -59.2% (inactive), 3.57% and -29.6%.
Consider `CNc1nc(C)c(C#N)cc1C(C)=O`, for which the growth inhibition is 82.9% (inactive) and the condensed nuclei turned out to be 1.85%. Further, the growth inhibition under setting [1] amounted to 37.9%.
In the same order, the values of `c1ccc(Cc2nnc3n2CCCCC3)cc1` are -43.5% (inactive), 1.7% and -46.4%.
In the same order, the values of `Cc1cc(C)nc(N(C#N)CC(=O)N(c2ccccc2)C(C)C)n1` are -23.3% (inactive), 7.69% and -17.6%.
In the same order, the values of `Clc1ccc(-n2ncc3c(NCc4ccco4)ncnc32)cc1` are 90.8% (active), 40% and 93.7%.
As to `CCCSc1nc(C)c(CC(=O)O)c(=O)[nH]1`, the growth inhibition is -32.6% (inactive) and the condensed nuclei was 3.23%. Further, the growth inhibition under setting [1] is -21%.
As for `COc1cc2nc(N3CCN(C(=O)C4COc5ccccc5O4)CC3)nc(N)c2cc1OC` (centres undefined), the growth inhibition is 96% (active) and the condensed nuclei is 21.8%. For the same compound, under setting [1], the growth inhibition was determined as 83.5%.
On to `CN(C)CC(O)COc1ccc(C(C)(C)c2ccc(OCC(O)CN(C)C)cc2)cc1` (centres undefined), for which the growth inhibition is 61.9% (inactive) and the condensed nuclei amounted to 18.1%. Also, the growth inhibition under setting [1] is 98.3%.
As to `CCCCC(=O)c1c(C)cc(C)[nH]c1=O`, the growth inhibition is -16.9% (inactive) and the condensed nuclei amounted to 1.27%. Besides, under setting [1], the growth inhibition is -46.2%.
`COC(=O)CC1SC(=O)NC1=O` (centres undefined): the growth inhibition is -1.44% (inactive) and the condensed nuclei turned out to be 4.51%. Besides, under setting [1], the growth inhibition is -13%.
The corresponding values for `Cc1ccccc1C(=O)c1ccc2c(c1)n(C)c(=O)n2C` are -2.53% (inactive), 3.03% and -7.19%.
For the compound `CCOc1ccc(-c2nc(C#N)c(N3CCN(CC)CC3)o2)cc1`, the growth inhibition was 33.8% (inactive) and the condensed nuclei amounted to 5.03%. Also, the growth inhibition under setting [1] was -1.72%.
Regarding `CCN(CC)S(=O)(=O)c1cccc2c(N(C)C)cccc12`, the growth inhibition is -83.5% (inactive) and the condensed nuclei worked out at 4.17%. The growth inhibition under setting [1] was -46.3%.
In the case of `CCN(CC)CCCC1(CN)OCCc2ccccc21` (centres undefined), the growth inhibition is -50.9% (inactive) and the condensed nuclei amounted to 1.84%. The growth inhibition under setting [1] is -27.8%.
In the case of `CCCCCSc1nc(N2CCOCC2)c2c(c1C#N)CC(C)(C)OC2`, the growth inhibition was 69.6% (inactive) and the condensed nuclei was found to be 29.7%. Under setting [1], the growth inhibition was 74.9%.
In the same order, the values of `CCCCCOc1ccccc1C(=O)NCC(=O)O` are -69.1% (inactive), 1.44% and -28.9%.
In the same order, the values of `Cc1ccc(-c2nnc(-c3cccc(Br)c3)o2)cc1` are 20.1% (inactive), 0% and -5.25%.
In the same order, the values of `Cn1cc(Cl)nc1C(O)c1ccccc1` (centres undefined) are -111% (inactive), 2.87% and -43.7%.
As for `O=C(OCC#CCSc1nnc(-c2ccccc2)o1)c1cccs1`, the growth inhibition is 38% (inactive) and the condensed nuclei turned out to be 10.3%. The growth inhibition under setting [1] was 5.5%.
`COC(=O)/C=c1/s/c(=C(/C#N)C(=O)N2CCOCC2)n(-c2ccccc2)c1=O`: the growth inhibition is -9.52% (inactive) and the condensed nuclei was 5.81%. In addition, the growth inhibition under setting [1] is -73%.
Turning to `COc1ccc(CSc2nnc3n(C)c(=O)c4c5c(sc4n23)CCCC5)cc1`, the growth inhibition is -75.3% (inactive) and the condensed nuclei was 2.4%. The growth inhibition under setting [1] stood at -39.3%.
